Methyltransferases = Primary Screen for Target Class Profiling of Small Molecule Inhibitors of Methyltransferases; purified enzyme, MTase-Glo SAH luminescence; stronger effect = lower value; calls only at 40 µM; actives 3.9% (n = 25,000); AID 1745853, 2022; call rule not given here
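Each enzyme was assayed with SAM and its substrate. SAH formation detected by MTase-Glo luminescence; single-point 40 uM screen[…].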
MTase-Glo counter = counter-screen for methyltransferase inhibitors: coupling enzymes without methyltransferase. shares compounds with Methyltransferases. MTase-Glo coupled enzymes, SAH conversion luminescence, no MTase. Potency, µM (doses to about 57.3 µM), for the others: at the top dose activity change, negative = inhibition, hits mostly inhibitors. actives 6% (n = 180). AID 1745851; active = well fitted inhibition curve with a large enough effect; also: potency is read from the fitted curve at half-maximal effect
Numbers without * were called inactive; i = inactive; + = active, no number; [ ] = dose if it differs, or a comment. Many of the other results were omitted from the sample, so hits are more common in it than they were. % is scaled to controls: 0 for no effect and ±100 for the full control effect.

SMILES	Methyltransferases	others
CC(C)c1ccc(N2C(=O)c3cc4sccc4n3CC2(C)C(=O)NC2CCCC(C)C2C)cc1 (stereo not drawn)	i
CS(=O)(=O)c1ccc(CN2C[C@H](O)C[C@H]2c2nc(C3CC3)no2)cc1	i
CCCCN(C)C(=O)c1c(C)sc2ccn(CCC)c(=O)c12	+	MTase-Glo counter=-1%
O=C(CCc1nnc2n(Cc3ccccc3)c(=O)c3ccccc3n12)NCCN1CCCC1	i
CCOc1ccc(CCN2C(=O)c3cc(C(=O)OC)nn3CC2(C)C(=O)NC2CCCCC2)cc1 (stereo not drawn)	i
Cc1ncsc1C(=O)N1CC(CNC(=O)C2CC2)C2(C1)CN(c1ccccc1)C2 (stereo not drawn)	i
COc1ccc(-c2cnc3n[nH]c(-c4ccccc4C)c3n2)cn1	i
CCOC(=O)c1cc2n(n1)CC(C)(C(=O)NCc1ccc(F)cc1)N(c1ccc(C)cc1C)C2=O (stereo not drawn)	i
Cc1cnc(CCNC(=O)c2cccs2)n1C1CCC1	+	MTase-Glo counter=3%
C[C@@H](c1ccccc1)N1C(=O)[C@@H]2CN(C(=O)CC3(CC(=O)O)CCCC3)CCN2C1=O	i
COc1ccc(N2CCN(C(=O)CCc3nnc4n(CCc5ccccc5)c(=O)c5ccccc5n34)CC2)cc1	i
O=C(/C=C/c1ccc(O)c(O)c1)OCc1ccccc1O[C@@H]1O[C@H](CO)[C@@H](O)[C@H](O)[C@H]1O	i
Cc1ccc(S(=O)(=O)N2CCc3nc(N(C)Cc4cccnc4)[nH]c(=O)c3CC2)cc1	i
COc1ccc2c(c1)c(CN1C[C@@H](CO)[C@H](c3nc(C)no3)C1)cn2C	i
COc1cccc(-c2ccc(NC(=O)C3CCCN3C(=O)CNC(C)=O)cc2)c1 (stereo not drawn)	i
CCc1cc2c(cc3n2CC(C)(C(=O)NC2CCCCC2)N(C2CCCCC2)C3=O)s1 (stereo not drawn)	i
COc1ccc2[nH]c(=O)c(CCC(=O)NC(C)c3cn(C)nc3C)cc2c1 (stereo not drawn)	i
CCC1c2ccc(C)n2CCN1C(=O)Nc1ccc(Br)cc1 (stereo not drawn)	i
Cc1ccccc1C(=O)Nc1ccc2c(c1)C(=O)N(C)C1=NCCN12	i
CCOC(=O)c1cccc(NC(=O)N2Cc3c(sc4c3CCCC4)-n3cccc3C2C(C)C)c1 (stereo not drawn)	i
CNC(=O)c1cc(Oc2ccc3nc(N[C@@H]4CCCC[C@H]4O)sc3c2)ccn1	i
CCN(C)C(=O)CN1C[C@@H]2C[C@H]1C(=O)N2c1cc(-c2ccccc2)ccc1OC	i
CC(=O)NC1CCN(C(=O)c2coc(COc3cccc(C(F)(F)F)c3)n2)C1 (stereo not drawn)	i
COc1ncccc1-c1cc(-c2c(C)noc2C)c2cncn2c1	i
CC1CCCCN1CCCNC(=O)c1cc2c(s1)CN(C1CCCC1)C2 (stereo not drawn)	+	MTase-Glo counter=2%
SMILES	Methyltransferases	others
CC(C)NC(=O)CCn1ccc2cc(S(=O)(=O)N3CCCCC3)ccc21	i
O=C(Nc1ccc2c(N3CCOCC3)ncnc2c1)c1cccc(Cl)c1	+	MTase-Glo counter=-1%
O=S(=O)(Nc1ccccn1)c1ccc(N=Cc2c(O)[nH]c3ccc4ncsc4c23)cc1	i
N#Cc1ccccc1-c1cc2c(ccn2Cc2ccncc2)c(N2CCOCC2)n1	+	MTase-Glo counter=4%[85.7 µM]
COc1ccccc1-n1cc(C(=O)N[C@H](c2cnn(C)c2)C2CC(O)C2)cn1 (stereo partly drawn)	i
C=C(C(=O)O)C1CC2=C(C)CCCC2(C)C[C@@H]1O (stereo partly drawn)	i
COc1cc(/C=C/C(=O)OC2CC(C)=C(C(=O)O)/C2=C/CO[C@@H]2O[C@H](CO)[C@@H](O)[C@H](O)[C@H]2O)ccc1O (stereo partly drawn)	i
COC1CCN(c2cc(-c3ccsc3)nc3c(C)noc23)CC1	+	MTase-Glo counter=-5%[85.7 µM]
C=C1[C@@H]2CC[C@@]3(C)[C@H](c4ccoc4)OC(=O)C[C@]13O[C@H]1CC(=O)C(C)(C)[C@H](CC(=O)OC)[C@]12C	i
CC1CC(C)CN(S(=O)(=O)c2ccc3c(c2)oc(=O)n3CC(=O)N2CCN(C)CC2)C1 (stereo not drawn)	i
COc1ccc(C(=O)NCCn2c(C)cnc2-c2ccccc2)cn1	i
CC1(C(=O)NC2CCCCC2)Cn2c(cc3ccccc32)C(=O)N1Cc1ccccc1Cl (stereo not drawn)	i
CC(C)[S+](=O)([O-])N1CC2ON=C(C(=O)O)C2C1 (stereo not drawn)	i
Cc1ccccc1CNC(=O)C1(C)Cc2ccccc2C(=O)N1C1CCCCC1 (stereo not drawn)	i
CN(C)[C@@H]1C[C@@H](CO)N(C(=O)c2csc3nc(-c4ccccc4Cl)cn23)C1	i
Cc1nn(C(=O)CCC(=O)N2CCC(Cc3nncn3CC3CC3)CC2)c2ccccc12	+	MTase-Glo counter=-1%
COCCN1C(=O)c2cccn2CC1CNS(=O)(=O)Cc1ccccc1 (stereo not drawn)	i
CCCOc1ccc(CN2C(=O)c3cc4occc4n3CC2(C)C(=O)NC2CCCCCC2)cc1 (stereo not drawn)	i
COc1ccc(CN2C(=O)c3cc4sccc4n3CC2(C)C(=O)NC2CCCC2)cc1 (stereo not drawn)	i
C#CC(=O)N(c1ccc(OC)cc1OC)C(C(=O)NCC(=O)OCC)c1cccs1 (stereo not drawn)	i
Cc1cccc(-c2[nH]ncc2-c2ccc(F)c(-c3cnn(CCO)c3)c2)n1	i
COc1ccc(S(=O)(=O)NCc2nc(-c3ccc(OC)c(OC)c3)no2)cc1	i
O=C(c1cc(-c2ccccc2)n[nH]1)N1CCc2c(nc(-c3ccccc3)[nH]c2=O)C1	+	MTase-Glo counter=4%
CC(=O)C1=CCC2C3CC=C4CC(O)CC(O)C4(C)C3C(O)CC12C (stereo not drawn)	i
Cn1nc(C2CCCNC2)c2c(C(=O)NC3CC3)cc(C3CC3)nc21 (stereo not drawn)	i
SMILES	Methyltransferases	others
O=S(=O)(c1ccc2[nH]c3c(c2c1)CCCC3)N1CCOc2ccc(Cl)cc21	i
CN1CCCCCCN(C(=O)c2ccc3ccccc3n2)[C@H]2CCC[C@H]2C1=O	i
CN(C)CCNC(=O)c1ccnc(-c2nnc3ccc(N(C)c4ccccc4)nn23)c1	+	MTase-Glo counter=-7%[85.7 µM]
COc1ccc(NC(=O)CCc2ccnc(N3CCCC3)c2)c(OC)c1	+	MTase-Glo counter=0%
C=C(C)C(=O)OC1C(OC(C)=O)/C(C=O)=C\CC/C(CO)=C/C2OC(=O)C(=C)C21 (stereo not drawn)	i
CCOC(=O)c1cc2n(n1)CC(C)(C(=O)NCc1ccccc1)N(Cc1ccccc1OC)C2=O (stereo not drawn)	i
CC(C)CCNC(=O)C1(C)Cn2c(cc3ccccc32)C(=O)N1CCc1ccco1 (stereo not drawn)	i
CCC1Oc2ccc(NS(=O)(=O)c3ccc(Cl)cc3)cc2CN(Cc2ccc(F)cc2)C1=O (stereo not drawn)	+	MTase-Glo counter=-8%
CC(C)(N)C(=O)N[C@H](COCc1ccccc1)C(=O)N1CCC2(CC1)CN(S(C)(=O)=O)c1ccccc12	i

Source: PubChem BioAssay
